These results are taken from PMC8384837, “Expanding the binding specificity for RNA recognition by a PUF domain”.

What all share (experiment): yeast three-hybrid, YBZ-1, SC-Leu-His + 0.5 mM 3-AT, 4 days
Common to all, as to conditions: tags: N-Gal4 AD-HA kept; label: inside an RPR1-promoter hybrid RNA with tandem MS2 sites; ssRNA

One test has as its target PUM1 PUF domain R8-KWF (Homo sapiens, UniProt Q14671 828-1176, N1122K;Y1123W;Q1126F). An outline of the steps:
(§1)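 Pumilio-1 PUF domain libraries, randomized at the three base-contacting residues of each repeat, were co-expressed with matching RNA elements from a centromeric plasmid in strain YBZ-1, which carries a LexA–MS2 coat fusion and a HIS3 reporter. Transformants grew for four days on SC-Leu (input) or on SC-Leu-His + 0.5 mM 3-AT (selection), and the repeat regions were PCR-amplified and Illumina-sequenced. The interaction score is the log change in variant frequency from input to selection. That logarithm is base 2, with a pseudocount of 1 where a variant was absent.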

The next test concerns the target PUM1 PUF domain R8-PYF (Homo sapiens, UniProt Q14671 828-1176, N1122P;Q1126F). In a few lines: as §1
A further test addresses PUM1 PUF domain R5-PHS (Homo sapiens, UniProt Q14671 828-1176, C1007P;R1008H;Q1011S). An outline of the steps:
as §1

In the next test the target is PUM1 PUF domain R4-SPG (Homo sapiens, UniProt Q14671 828-1176, N971S;H972P;Q975G). An outline of the steps:
as §1

Another test deals with PUM1 PUF domain R3-EWA (Homo sapiens, UniProt Q14671 828-1176, C935E;R936W;Q939A). In a few lines:
as §1

A further test deals with PUM1 PUF domain R3-RTM (Homo sapiens, UniProt Q14671 828-1176, C935R;R936T;Q939M). In a few lines:
as §1

The target of another test is PUM1 PUF domain R3-KFN (Homo sapiens, UniProt Q14671 828-1176, C935K;R936F;Q939N). In a few lines:
as §1

In a further test the target is PUM1 PUF domain R3-IFK (Homo sapiens, UniProt Q14671 828-1176, C935I;R936F;Q939K). In a few lines:
as §1

For a further test, the target named is PUM1 PUF domain R1-GFE (Homo sapiens, UniProt Q14671 828-1176, S863G;R864F;Q867E). An outline of the steps:
as §1

The next test has as its target PUM1 PUF domain R1-RKK (Homo sapiens, UniProt Q14671 828-1176, S863R;R864K;Q867K). An outline of the steps: as §1
The next test addresses PUM1 PUF domain R1-KGT (Homo sapiens, UniProt Q14671 828-1176, S863K;R864G;Q867T). In a few lines:
as §1

The next test addresses T1, PUM1 PUF domain R6-TWD (Homo sapiens, UniProt Q14671 828-1176, N1043T;Y1044W;Q1047D).
T1 sequence: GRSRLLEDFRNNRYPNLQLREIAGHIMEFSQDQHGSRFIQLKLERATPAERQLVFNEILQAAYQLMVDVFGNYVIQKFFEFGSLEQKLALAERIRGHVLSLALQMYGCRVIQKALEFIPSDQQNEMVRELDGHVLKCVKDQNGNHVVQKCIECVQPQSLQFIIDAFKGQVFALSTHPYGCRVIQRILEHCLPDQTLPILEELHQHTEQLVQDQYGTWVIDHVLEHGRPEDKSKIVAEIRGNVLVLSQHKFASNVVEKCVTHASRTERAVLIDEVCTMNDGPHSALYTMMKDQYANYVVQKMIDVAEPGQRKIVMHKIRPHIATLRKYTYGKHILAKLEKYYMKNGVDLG
In a few lines: as §1

PUM1 PUF domain R3-EWA, sequence (Q14671 828-1176 C935E/R936W/Q939A): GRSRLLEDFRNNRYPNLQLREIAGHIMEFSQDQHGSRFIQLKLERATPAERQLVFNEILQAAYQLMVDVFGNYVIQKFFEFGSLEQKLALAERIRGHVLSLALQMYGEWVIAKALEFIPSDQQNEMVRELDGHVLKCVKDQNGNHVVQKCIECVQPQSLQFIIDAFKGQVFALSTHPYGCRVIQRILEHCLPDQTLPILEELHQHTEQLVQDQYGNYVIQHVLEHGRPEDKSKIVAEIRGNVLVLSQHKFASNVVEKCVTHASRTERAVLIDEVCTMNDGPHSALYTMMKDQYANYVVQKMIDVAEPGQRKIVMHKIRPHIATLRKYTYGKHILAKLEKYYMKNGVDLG
PUM1 PUF domain R4-SPG, sequence (Q14671 828-1176 N971S/H972P/Q975G): as the sequence (Q14671 828-1176 C935E/R936W/Q939A) above, with E108C, W109R, A112Q, N144S, H145P, Q148G counted along it

Regarding “GGCUAGAACUAGUGGAUCCCCCGGCGCCCGGCGGCUCGAGCCCGGGUAAGCGUAAAUAGUCUGCAUGCCGCCGGGCGCCAUGCCUGCAGGUCGACUCUAGAAAACAUG”, the binding signal in the test with PUM1 PUF domain R8-KWF is 4.32 log2 enrichment (interaction score); with PUM1 PUF domain R8-PYF, 5.02 log2 enrichment (interaction score).

In the case of “GGCUAGAACUAGUGGAUCCCCCGGCGCCCGGCGGCUCGAGCCCGGGUAAGUGUGAAUAGUCUGCAUGCCGCCGGGCGCCAUGCCUGCAGGUCGACUCUAGAAAACAUG”, the binding signal in the test with PUM1 PUF domain R5-PHS is 2.78 log2 enrichment (interaction score).

Turning to “GGCUAGAACUAGUGGAUCCCCCGGCGCCCGGCGGCUCGAGCCCGGGUAAGUGUAUAUAGUCUGCAUGCCGCCGGGCGCCAUGCCUGCAGGUCGACUCUAGAAAACAUG”, the binding signal with PUM1 PUF domain R4-SPG was 3.58 log2 enrichment (interaction score).

Consider “GGCUAGAACUAGUGGAUCCCCCGGCGCCCGGCGGCUCGAGCCCGGGUAAGUGUAAGUAGUCUGCAUGCCGCCGGGCGCCAUGCCUGCAGGUCGACUCUAGAAAACAUG”, for which the binding signal with PUM1 PUF domain R3-EWA is 4.37 log2 enrichment (interaction score).

Consider “GGCUAGAACUAGUGGAUCCCCCGGCGCCCGGCGGCUCGAGCCCGGGUAAGUGUAAUUAGUCUGCAUGCCGCCGGGCGCCAUGCCUGCAGGUCGACUCUAGAAAACAUG”, for which the binding signal with PUM1 PUF domain R3-RTM is 2.52 log2 enrichment (interaction score); with PUM1 PUF domain R3-EWA, 4.15 log2 enrichment (interaction score); with PUM1 PUF domain R3-KFN it was 3.99 log2 enrichment (interaction score); with PUM1 PUF domain R3-IFK, 2.58 log2 enrichment (interaction score).

For “GGCUAGAACUAGUGGAUCCCCCGGCGCCCGGCGGCUCGAGCCCGGGUAAGUGUAAAUUGUCUGCAUGCCGCCGGGCGCCAUGCCUGCAGGUCGACUCUAGAAAACAUG”, the binding signal in the test with PUM1 PUF domain R1-GFE was 0.52 log2 enrichment (interaction score); with PUM1 PUF domain R1-RKK, 3.57 log2 enrichment (interaction score); with PUM1 PUF domain R1-KGT, 3.61 log2 enrichment (interaction score).

Turning to “GGCUAGAACUAGUGGAUCCCCCGGCGCCCGGCGGCUCGAGCCCGGGUAAGUGAAAAUAGUCUGCAUGCCGCCGGGCGCCAUGCCUGCAGGUCGACUCUAGAAAACAUG”, the binding signal with PUM1 PUF domain R6-TWD was 3.18 log2 enrichment (interaction score).
